Screens (PubChem)
Shiga toxin inh: blocks Shiga toxin action in Vero cells; Vero cells, Shiga toxin protein synthesis inhibition reporter; inhibition, % at 38.7 µM; 290,000 tested, 9.2% active; in the data active = inhibition mostly above about 28%, no sharp cut-off; inactive = mostly below about 43%; note: 0% is about no effect
NS1 function inh: influenza NS1 inhibition | AID 2326 | 270,000 tested, 0.4% active | Potency, µM (top dose mostly 46.1 µM), for inactives: top-dose activity, positive = more growth; note: potency is the fitted concentration of half-maximal effect; actives are rising curves; nearly all actives have a fitted effect of over 50% in size
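Compounds were scored for reversing the slow growth caused by influenza A NS1 in S. cerevisiae, measured by optical density at 600 nm. Assay medium contained 2% galactose at pH 6.0; NS1-free yeast of the same strain were the positive control.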
Cycloheximide cs: counter-screen hit for Shiga toxin inhibitors, cycloheximide | cell reporter, cycloheximide protein synthesis inhibition counterscreen | max response, % | 300,000 tested, 12% active; in the data active = max response mostly above about 13%, no sharp cut-off; inactive = mostly below about 14%; note: read at 38.3 µM for the half of the compounds with a filed dose; 0% is about no effect
SARS PLpro yeast: blocks SARS-CoV papain-like protease in a yeast assay; S. cerevisiae expressing SARS-CoV PLpro, growth rescue; AID 485353; Potency, µM (series often up to 32.9 µM), without a hit: top-dose activity, positive = growth rescue, hits mostly activators; 330,000 tested, 0.19% active; note: potency is the fitted concentration of half-maximal effect; 0% is about no effect; nearly all actives have a fitted effect of over 55% in size
Tb PYK inh: inhibitors of Trypanosoma brucei pyruvate kinase. Potency, µM (doses to about 76.8 µM), for the others: at the highest dose activity, negative = inhibition, actives largely listed as inhibitors. 410,000 tested, 0.12% active. AID 624173. TbPYK enzyme, Kinase-Glo Plus ATP luminescence, 45 min. Q57TT1; active = well fitted curve in the direction sought with a large enough effect; inconclusive = small, poorly fitted or top-dose-only effect, or another doubt; inactive = no such curve, though single readings can be large; an effect the other way counts as inactive or inconclusive; note: potency is the fitted concentration of half-maximal effect; % is set by controls: 0 for no effect and ±100 for the full control effect; nearly all actives have a fitted effect of over 50% in size
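Activity of T. brucei pyruvate kinase was followed by Kinase-Glo Plus luminescence after the enzyme reacted 45 min at room temperature with 130 uM ADP (final) and substrate. Test compounds were added before ADP at multiple concentrations.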
LmPK inh: inhibitors of Leishmania mexicana pyruvate kinase | Q27686 | purified LmPK, Kinase-Glo ATP luminescence, 1 h | Potency, µM (highest dose often 57.5 µM), without a hit: at the top dose activity change, negative = inhibition, most hits filed as inhibitors | 290,000 tested, 0.37% active | AID 1721; active = well fitted curve in the direction sought with a large enough effect; inconclusive = small, poorly fitted or top-dose-only effect, or another doubt; inactive = no such curve, though single readings can be large; an effect the other way counts as inactive or inconclusive; note: potency is the fitted concentration of half-maximal effect; % is set by controls: 0 for no effect and ±100 for the full control effect
Target sequence (Q27686 whole entry, looked up): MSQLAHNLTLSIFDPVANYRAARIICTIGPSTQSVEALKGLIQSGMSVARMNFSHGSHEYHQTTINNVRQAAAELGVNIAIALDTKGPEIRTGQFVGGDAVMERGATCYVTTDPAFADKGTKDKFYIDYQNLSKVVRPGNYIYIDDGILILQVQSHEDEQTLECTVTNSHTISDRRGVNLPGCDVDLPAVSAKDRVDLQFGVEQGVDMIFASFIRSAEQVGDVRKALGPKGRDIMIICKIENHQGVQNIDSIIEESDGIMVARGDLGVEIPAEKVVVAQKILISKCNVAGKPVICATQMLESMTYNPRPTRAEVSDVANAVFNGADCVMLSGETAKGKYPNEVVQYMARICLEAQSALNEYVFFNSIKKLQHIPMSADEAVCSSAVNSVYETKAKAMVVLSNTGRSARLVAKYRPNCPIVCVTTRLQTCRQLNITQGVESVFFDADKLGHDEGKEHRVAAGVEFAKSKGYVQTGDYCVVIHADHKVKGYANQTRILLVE
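Purified LmPK (0.1 nM) with 0.5 mM PEP and 0.1 mM ADP in imidazole buffer pH 7.2 with MgCl2/KCl, 1 h at room temperature. ATP formed was read by luciferase luminescence and normalized to no-enzyme and uninhibited controls.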
* hit, by the source's call; ? = inconclusive; nt = no result given; [ ] = dose if it differs, or a comment. Shown is part of a subset that was picked to be rich in hits. Unless noted, calls come from the whole dose curve.

SMILES	Shiga toxin inh	NS1 function inh	Cycloheximide cs	SARS PLpro yeast	Tb PYK inh	LmPK inh
O=C(O)c1cccnc1SCC(=O)N1CCCc2ccccc21	99*	-2%	47*	-2%	2%	7%
COc1cc(/C=C(\C#N)C(=O)Nc2cccc(C(=O)O)c2)ccc1OCc1ccc(Cl)cc1	107*	-5%	52*	-1%	-7%	4%
CN(C)S(=O)(=O)c1cccc(COC(=O)Cc2c(F)cccc2Cl)c1	27	-25%	14*	-10%	1%	-11%
N#Cc1ccccc1NC(=O)COC(=O)/C=C/c1cn(-c2ccccc2)nc1-c1ccc(Cl)cc1	16	-3%	4	-1%	4%	1%
C/C(=N\NC(=O)c1ccc(-c2ccccc2)cc1)c1ccco1	42	-12%	16	-4%	-5%	-2%
CCCCCCCCCCCCCCCC(=O)O[C@H]1[C@@H](O)[C@@H](O)[C@@H]([C@H](NC(=O)[C@@H]2C[C@@H](CCC)CN2C)[C@H](C)Cl)O[C@@H]1SC	nt	nt	nt	nt	5%	nt
O=C(COC(=O)c1cccnc1Cl)c1ccc(Cl)cc1Cl	-16	-25%	-4	-7%	-9%	-7%
CN1CC(C(=O)c2ccc(F)cc2)C(c2ccc(F)cc2)C1 (centres undefined)	-7	-2%	-5	1%	7%	6%
COc1ccc(N2C(=O)c3ccccc3NC2(C)C)cc1	73*	nt	15	-1%	0%	3%
N#Cc1ccc(NC(=O)COC(=O)CCNS(=O)(=O)c2ccccc2)cc1	12	6%	45*	-1%	31%	-3%
NC(=S)Cc1nc(-c2ccccc2)cs1	-6	?	6	3%	-9%	4%
COc1ccc(NC(=O)c2cc(C3CCCCN3C(=O)OCc3ccccc3)on2)c(C)c1 (centres undefined)	nt	nt	nt	nt	-2%	nt
Cc1ccc(S(=O)(=O)/N=C2\SC(CC(=O)Nc3ccc(F)cc3)C(=O)N2c2ccccc2)cc1 (centres undefined)	17	28%	6	-14%	6%	1%
COc1ccc(C(=O)NCC(=O)N/N=C(\C)c2ccco2)cc1OC	17	3%	6	0%	-3%	-1%
C=CCn1c(SCC(C)=O)nc2scc(-c3ccc(C)o3)c2c1=O	19*	8%	20*	nt	-15%	-11%
COc1cccc(NCc2cc(=O)oc3cc(C)c(O)cc23)c1	8	6%	16	-2%	-4%	0%
Cc1ccc(C(=O)NC2CCCCC2)cc1S(=O)(=O)N1CCCC1	40*	-20%	35*	2%	-7%	5%
Cc1cccc([N+](=O)[O-])c1NC(=O)COC(=O)c1nc2nccc(C)n2n1	nt	nt	nt	-3%	8%	nt
Cc1cccc(/C=N/NC(=O)C(C)Nc2cccc3ccccc23)n1 (centres undefined)	12	-13%	16*	-11%	1%	0%
COc1ccc(NC(=S)N2CCC(c3ccccc3)C2)cc1 (centres undefined)	84*	-12%	40*	-5%	6%	-1%
Cc1cc(SCc2cccc(Cl)c2)nc(=O)[nH]1	6	7%	8	7%	0%	1%
CCc1ccc2oc(-c3cc(NC(=O)c4cc([N+](=O)[O-])ccc4N4CCOCC4)ccc3Cl)nc2c1	nt	nt	nt	nt	3%	nt
COc1ccc(CCNC(=O)c2ccc3c(c2)S(=O)(=O)N=C2CCCCCN23)cc1OC	nt	nt	nt	nt	0%	nt
Cc1ccc(C(=O)Nc2cnc3ccccn3c2=O)cc1	103*	-49%	41*	-15%	1%	-15%
CCN(CC)S(=O)(=O)c1cc(C(=O)NC2CCCCC2)ccc1C	104*	-14%	42*	8%	5%	1%
CC1(C(=O)O)CCCN1C(=O)c1cccc(C(F)(F)F)c1 (centres undefined)	nt	nt	nt	nt	-5%	nt
CCCCNC(=S)NNC(=O)c1ccoc1C	50	-9%	19*	0%	2%	-4%
COc1cccc2sc(NC(=O)c3ccc4c(c3)OCCO4)nc12	nt	nt	nt	nt	-5%	nt
